Drawing on PubChem BioAssay AID547 (Emory University Molecular Libraries Screening Center, 2006), this text covers luminescence for ten compounds.

About 10 (0.8%) of roughly 1,300 compounds were called active. Shown is part of a subset that was picked to be rich in actives. Unmarked numbers belong to inactive results. No rule for the calls is given here.

The experiment addresses Chaperone protein DnaK (Escherichia coli (strain K12)) (UniProt P0A6Y8). The experiment can be described thus: E. coli DnaK chaperone inhibitors, primary screen, luminescence, E. coli K12 (AID 547).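 Also: tested at 10 µM.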 To be noted: DnaK chaperone assay, luminescence read-out; hits give low values.
As for `CN(N=O)c1ccc(O)c(O)c1`, the luminescence was 951000 cps (active).
On to `CCCN(CCC)CCc1ccc(O)c(O)c1`, for which the luminescence was 2.6e+06 cps.
The figure for `N[C@@H](CCl)C(=O)O` is 2.4e+06 cps; for `NC(Cc1ccc(N(CCCl)CCCl)cc1)C(=O)O` (stereo not given) it is 2.5e+06 cps; for `NC(Cc1cc(O)c(O)cc1O)C(=O)O` (stereo not given) it is 1.2e+06 cps (active).
With `Oc1ccc2c3c1O[C@H]1c4[nH]c5ccccc5c4C[C@@]4(O)C(C2)N(CC2CC2)CCC314` (stereo not given in full) the figure was 2.5e+06 cps.
Regarding `CN(N=O)c1cc(O)ccc1O`, the luminescence is 2.3e+06 cps.
On to `C[N+](C)(C)CC(=O)O`, for which the luminescence was 2.7e+06 cps.
With `CCN(CCCl)Cc1ccccc1Br` the figure was 2.7e+06 cps; with `C[C@]12CC[C@H]3[C@@H](CCC4C[C@H](O)CC[C@@]43C)[C@@H]1CC[C@@H]2O` (stereo not given in full), 2.6e+06 cps.
